# Test results as given in ChEMBL document CHEMBL1961873, “Compounds: GSK PKIS; Assays: Nanosyn kinase panel” (2012).
# Experiments:
# [1] = molecular target: Fibroblast growth factor receptor 4 (Homo sapiens) (UniProt P22455); conditions: at 1 µM;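 further: reported figure is the averaged percent inhibition of FGFR4, from the GSK PKIS kinase screening panel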
# [2] = molecular target: Tyrosine-protein kinase Fgr (Homo sapiens) (UniProt P09769); conditions: at 0.1 µM
# [3] = molecular target: Tyrosine-protein kinase Fgr (Homo sapiens) (UniProt P09769); conditions: at 1 µM
# [4] = molecular target: Vascular endothelial growth factor receptor 1 (Homo sapiens) (UniProt P17948); conditions: at 0.1 µM
# [5] = molecular target: Vascular endothelial growth factor receptor 1 (Homo sapiens) (UniProt P17948); conditions: at 1 µM
# [6] = molecular target: Receptor-type tyrosine-protein kinase FLT3 (Homo sapiens) (UniProt P36888); conditions: at 0.1 µM
# [7] = molecular target: Receptor-type tyrosine-protein kinase FLT3 (Homo sapiens) (UniProt P36888); conditions: at 1 µM
# [8] = system: T1, Receptor-type tyrosine-protein kinase FLT3 (Homo sapiens), P36888 [D835Y]; conditions: at 0.1 µM
# T1 sequence (whole entry): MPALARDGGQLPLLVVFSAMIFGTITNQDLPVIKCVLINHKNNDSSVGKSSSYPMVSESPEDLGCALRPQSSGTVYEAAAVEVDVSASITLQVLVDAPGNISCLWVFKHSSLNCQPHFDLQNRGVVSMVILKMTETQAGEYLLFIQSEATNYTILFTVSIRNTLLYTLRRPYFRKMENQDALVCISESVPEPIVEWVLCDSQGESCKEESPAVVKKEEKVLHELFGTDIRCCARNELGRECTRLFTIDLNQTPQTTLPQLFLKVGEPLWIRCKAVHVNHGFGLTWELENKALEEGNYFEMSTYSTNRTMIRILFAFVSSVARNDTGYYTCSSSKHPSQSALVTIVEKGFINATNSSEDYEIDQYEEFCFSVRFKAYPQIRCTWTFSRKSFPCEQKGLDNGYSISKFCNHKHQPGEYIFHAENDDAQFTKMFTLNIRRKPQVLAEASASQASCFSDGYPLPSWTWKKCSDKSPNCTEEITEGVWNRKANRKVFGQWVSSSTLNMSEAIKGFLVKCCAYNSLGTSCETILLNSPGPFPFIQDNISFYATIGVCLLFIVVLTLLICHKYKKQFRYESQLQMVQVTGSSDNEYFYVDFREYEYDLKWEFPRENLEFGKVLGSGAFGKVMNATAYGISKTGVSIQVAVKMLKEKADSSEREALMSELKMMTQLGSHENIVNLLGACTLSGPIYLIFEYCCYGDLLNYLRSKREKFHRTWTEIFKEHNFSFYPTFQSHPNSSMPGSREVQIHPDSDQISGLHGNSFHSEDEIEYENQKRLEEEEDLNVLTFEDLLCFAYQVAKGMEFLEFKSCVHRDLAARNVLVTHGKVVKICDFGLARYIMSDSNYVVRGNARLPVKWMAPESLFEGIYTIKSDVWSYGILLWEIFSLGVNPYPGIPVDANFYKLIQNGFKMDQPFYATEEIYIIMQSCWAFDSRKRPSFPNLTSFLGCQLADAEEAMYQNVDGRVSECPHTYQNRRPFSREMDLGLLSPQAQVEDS
# [9] = molecular target: Non-receptor tyrosine-protein kinase TYK2 (Homo sapiens) (UniProt P29597); conditions: at 1 µM;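 further: values are mean percent inhibition of TYK2 kinase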
# [10] = molecular target: T2, Tyrosine-protein kinase receptor TYRO3 (Homo sapiens) (UniProt Q06418); conditions: at 0.1 µM
# T2 sequence (whole entry): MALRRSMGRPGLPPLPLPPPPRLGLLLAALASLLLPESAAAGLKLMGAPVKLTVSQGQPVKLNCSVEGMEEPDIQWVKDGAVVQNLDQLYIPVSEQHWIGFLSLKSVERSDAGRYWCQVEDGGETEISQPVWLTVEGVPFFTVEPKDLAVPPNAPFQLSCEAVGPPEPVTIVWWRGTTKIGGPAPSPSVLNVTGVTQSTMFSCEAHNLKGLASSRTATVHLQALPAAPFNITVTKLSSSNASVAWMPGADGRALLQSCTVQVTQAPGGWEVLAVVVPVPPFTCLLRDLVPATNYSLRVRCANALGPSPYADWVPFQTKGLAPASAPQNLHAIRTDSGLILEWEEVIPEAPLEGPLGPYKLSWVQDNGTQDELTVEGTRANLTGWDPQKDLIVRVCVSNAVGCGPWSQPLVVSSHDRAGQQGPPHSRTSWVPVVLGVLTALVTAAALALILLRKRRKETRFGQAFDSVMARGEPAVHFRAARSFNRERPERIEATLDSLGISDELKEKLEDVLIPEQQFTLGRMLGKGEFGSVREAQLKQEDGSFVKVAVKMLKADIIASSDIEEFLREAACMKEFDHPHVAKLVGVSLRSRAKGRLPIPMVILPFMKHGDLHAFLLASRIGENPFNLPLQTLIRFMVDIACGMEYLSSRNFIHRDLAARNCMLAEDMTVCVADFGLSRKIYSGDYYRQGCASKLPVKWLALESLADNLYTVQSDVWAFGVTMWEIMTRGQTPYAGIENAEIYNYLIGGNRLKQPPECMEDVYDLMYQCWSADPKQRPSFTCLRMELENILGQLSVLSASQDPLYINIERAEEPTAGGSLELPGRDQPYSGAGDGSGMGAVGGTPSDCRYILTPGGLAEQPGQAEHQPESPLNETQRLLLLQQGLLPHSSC
# [11] = molecular target: T2, Tyrosine-protein kinase receptor TYRO3 (Homo sapiens); conditions: at 1 µM
# [12] = molecular target: Tyrosine-protein kinase Yes (Homo sapiens) (UniProt P07947); conditions: at 0.1 µM
# [13] = molecular target: Tyrosine-protein kinase Yes (Homo sapiens) (UniProt P07947); conditions: at 1 µM
# [14] = molecular target: T3, Tyrosine-protein kinase ZAP-70 (Homo sapiens) (UniProt P43403); conditions: at 0.1 µM
# T3 sequence (whole entry): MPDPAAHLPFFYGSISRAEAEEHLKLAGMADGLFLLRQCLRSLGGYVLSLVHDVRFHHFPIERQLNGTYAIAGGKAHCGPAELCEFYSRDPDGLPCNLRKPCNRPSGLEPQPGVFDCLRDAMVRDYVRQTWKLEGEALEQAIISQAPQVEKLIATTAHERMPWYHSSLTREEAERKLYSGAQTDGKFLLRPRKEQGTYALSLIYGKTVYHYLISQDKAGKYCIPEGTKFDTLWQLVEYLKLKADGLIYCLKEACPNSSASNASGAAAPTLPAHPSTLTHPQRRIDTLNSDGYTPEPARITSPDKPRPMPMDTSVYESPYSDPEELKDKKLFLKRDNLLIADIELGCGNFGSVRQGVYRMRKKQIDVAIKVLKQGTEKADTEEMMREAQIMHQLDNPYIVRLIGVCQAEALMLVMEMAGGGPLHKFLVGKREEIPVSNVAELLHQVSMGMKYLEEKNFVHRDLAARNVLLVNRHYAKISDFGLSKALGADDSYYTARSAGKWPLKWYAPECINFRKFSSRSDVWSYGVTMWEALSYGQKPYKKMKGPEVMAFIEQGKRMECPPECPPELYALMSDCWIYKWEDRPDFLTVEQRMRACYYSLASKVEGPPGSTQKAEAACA
# [15] = molecular target: T3, Tyrosine-protein kinase ZAP-70 (Homo sapiens); conditions: at 1 µM
# [16] = molecular target: Serine/threonine-protein kinase B-raf (Homo sapiens) (UniProt P15056); conditions: at 0.1 µM
# [17] = molecular target: Serine/threonine-protein kinase B-raf (Homo sapiens) (UniProt P15056); conditions: at 1 µM
# [18] = system: Serine/threonine-protein kinase B-raf (Homo sapiens), P15056 [V600E]; conditions: at 0.1 µM
# [19] = system: Serine/threonine-protein kinase B-raf (Homo sapiens), P15056 [V600E]; conditions: at 1 µM
# [20] = molecular target: RAF proto-oncogene serine/threonine-protein kinase (Homo sapiens) (UniProt P04049); conditions: at 0.1 µM;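 further: values are mean CRAF kinase inhibition from profiling of the GSK Published Kinase Inhibitor Set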
# Chain of RAF proto-oncogene serine/threonine-protein kinase (Homo sapiens) (P04049 whole entry): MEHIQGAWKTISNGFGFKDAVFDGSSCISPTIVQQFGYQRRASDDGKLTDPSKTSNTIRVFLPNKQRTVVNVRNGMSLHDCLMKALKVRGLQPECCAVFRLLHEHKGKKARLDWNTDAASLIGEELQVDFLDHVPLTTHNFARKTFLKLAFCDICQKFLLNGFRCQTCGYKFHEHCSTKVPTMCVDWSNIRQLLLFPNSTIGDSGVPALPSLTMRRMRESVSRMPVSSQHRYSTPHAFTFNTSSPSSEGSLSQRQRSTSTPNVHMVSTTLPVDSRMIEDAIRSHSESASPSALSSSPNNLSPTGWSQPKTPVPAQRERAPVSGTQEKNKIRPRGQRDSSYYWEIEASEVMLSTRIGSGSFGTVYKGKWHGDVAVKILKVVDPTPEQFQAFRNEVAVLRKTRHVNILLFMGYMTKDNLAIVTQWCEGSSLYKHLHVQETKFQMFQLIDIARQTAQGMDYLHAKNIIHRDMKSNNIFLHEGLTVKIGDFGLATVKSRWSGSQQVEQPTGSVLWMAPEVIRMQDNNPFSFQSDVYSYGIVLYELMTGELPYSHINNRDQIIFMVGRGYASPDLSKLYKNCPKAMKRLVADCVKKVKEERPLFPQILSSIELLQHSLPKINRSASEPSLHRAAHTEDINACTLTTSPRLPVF
# Chain of Tyrosine-protein kinase Yes (Homo sapiens) (P07947 2-543 limits assumed): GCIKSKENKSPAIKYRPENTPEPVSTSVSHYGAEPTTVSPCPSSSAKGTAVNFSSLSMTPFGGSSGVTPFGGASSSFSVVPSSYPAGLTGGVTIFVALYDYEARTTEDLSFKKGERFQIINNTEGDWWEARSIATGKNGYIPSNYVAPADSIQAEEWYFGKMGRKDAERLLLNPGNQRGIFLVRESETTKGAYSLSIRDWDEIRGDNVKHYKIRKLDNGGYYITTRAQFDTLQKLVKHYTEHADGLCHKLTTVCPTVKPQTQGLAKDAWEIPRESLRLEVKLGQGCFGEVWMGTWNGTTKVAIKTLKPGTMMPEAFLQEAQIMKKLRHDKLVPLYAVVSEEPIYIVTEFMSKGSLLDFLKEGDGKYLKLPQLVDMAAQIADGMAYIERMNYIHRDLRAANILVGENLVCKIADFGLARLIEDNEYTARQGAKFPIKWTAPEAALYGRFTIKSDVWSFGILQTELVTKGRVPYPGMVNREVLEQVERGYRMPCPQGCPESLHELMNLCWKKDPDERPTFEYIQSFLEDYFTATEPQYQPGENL
# Chain of Serine/threonine-protein kinase B-raf (Homo sapiens), P15056 [V600E] (P15056 whole entry V600E): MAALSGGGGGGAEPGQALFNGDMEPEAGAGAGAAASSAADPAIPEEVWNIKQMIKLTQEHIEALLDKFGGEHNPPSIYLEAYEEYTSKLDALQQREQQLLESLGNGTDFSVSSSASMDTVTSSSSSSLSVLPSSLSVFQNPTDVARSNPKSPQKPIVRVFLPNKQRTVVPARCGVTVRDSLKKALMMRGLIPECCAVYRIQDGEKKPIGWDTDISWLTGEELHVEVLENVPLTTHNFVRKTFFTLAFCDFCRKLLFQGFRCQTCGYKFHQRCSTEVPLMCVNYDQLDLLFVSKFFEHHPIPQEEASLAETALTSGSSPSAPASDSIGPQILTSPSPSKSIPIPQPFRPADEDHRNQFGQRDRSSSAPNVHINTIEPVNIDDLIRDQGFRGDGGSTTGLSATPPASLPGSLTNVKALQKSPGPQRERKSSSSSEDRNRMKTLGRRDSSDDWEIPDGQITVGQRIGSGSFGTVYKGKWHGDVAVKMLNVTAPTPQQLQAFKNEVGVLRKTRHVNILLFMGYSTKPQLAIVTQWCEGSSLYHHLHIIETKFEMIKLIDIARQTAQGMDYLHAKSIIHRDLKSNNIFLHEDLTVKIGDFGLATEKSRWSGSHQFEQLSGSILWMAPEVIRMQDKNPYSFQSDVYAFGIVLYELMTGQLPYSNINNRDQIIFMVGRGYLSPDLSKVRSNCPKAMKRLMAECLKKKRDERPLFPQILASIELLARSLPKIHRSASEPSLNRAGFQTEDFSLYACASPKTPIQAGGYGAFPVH
# Chain of Tyrosine-protein kinase Fgr (Homo sapiens) (P09769 2-529 limits assumed): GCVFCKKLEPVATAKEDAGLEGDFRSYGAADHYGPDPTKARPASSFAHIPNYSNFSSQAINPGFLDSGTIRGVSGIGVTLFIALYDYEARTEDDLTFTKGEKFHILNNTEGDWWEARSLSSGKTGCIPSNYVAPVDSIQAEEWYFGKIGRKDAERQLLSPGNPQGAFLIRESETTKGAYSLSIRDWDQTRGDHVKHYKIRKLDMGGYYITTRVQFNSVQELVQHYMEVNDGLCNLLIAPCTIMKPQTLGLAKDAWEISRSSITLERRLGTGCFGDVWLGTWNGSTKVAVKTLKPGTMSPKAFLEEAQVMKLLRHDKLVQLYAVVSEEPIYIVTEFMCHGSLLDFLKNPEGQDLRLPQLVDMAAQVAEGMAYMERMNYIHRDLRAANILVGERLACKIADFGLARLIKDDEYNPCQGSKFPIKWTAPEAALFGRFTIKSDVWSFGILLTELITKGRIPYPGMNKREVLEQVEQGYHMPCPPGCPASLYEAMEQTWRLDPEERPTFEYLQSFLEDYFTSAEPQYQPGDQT
# Chain of Fibroblast growth factor receptor 4 (Homo sapiens) (P22455 22-802 limits assumed): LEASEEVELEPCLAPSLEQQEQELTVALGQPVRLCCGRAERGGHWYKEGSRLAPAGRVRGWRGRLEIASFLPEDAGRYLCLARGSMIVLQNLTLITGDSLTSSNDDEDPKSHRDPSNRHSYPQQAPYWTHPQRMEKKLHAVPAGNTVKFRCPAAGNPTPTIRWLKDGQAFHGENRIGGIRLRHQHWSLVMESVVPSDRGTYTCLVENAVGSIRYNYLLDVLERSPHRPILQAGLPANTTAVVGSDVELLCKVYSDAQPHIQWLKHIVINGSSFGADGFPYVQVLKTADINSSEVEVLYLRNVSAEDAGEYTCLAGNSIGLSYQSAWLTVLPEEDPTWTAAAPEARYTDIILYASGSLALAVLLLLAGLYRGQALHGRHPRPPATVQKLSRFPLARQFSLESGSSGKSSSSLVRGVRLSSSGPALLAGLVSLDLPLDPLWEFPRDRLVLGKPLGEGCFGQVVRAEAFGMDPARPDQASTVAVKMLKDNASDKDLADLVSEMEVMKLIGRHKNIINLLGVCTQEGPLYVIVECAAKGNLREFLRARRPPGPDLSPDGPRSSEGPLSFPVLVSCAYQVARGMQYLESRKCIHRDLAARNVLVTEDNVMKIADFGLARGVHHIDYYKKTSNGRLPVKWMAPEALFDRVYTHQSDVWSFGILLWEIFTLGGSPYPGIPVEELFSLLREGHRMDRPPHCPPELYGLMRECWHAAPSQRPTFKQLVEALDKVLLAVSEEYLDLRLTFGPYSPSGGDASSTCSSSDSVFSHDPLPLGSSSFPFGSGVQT
# Chain of Serine/threonine-protein kinase B-raf (Homo sapiens) (P15056 whole entry): as the sequence (P15056 whole entry V600E) above, with E600V counted along it
# Chain of Vascular endothelial growth factor receptor 1 (Homo sapiens) (P17948 whole entry): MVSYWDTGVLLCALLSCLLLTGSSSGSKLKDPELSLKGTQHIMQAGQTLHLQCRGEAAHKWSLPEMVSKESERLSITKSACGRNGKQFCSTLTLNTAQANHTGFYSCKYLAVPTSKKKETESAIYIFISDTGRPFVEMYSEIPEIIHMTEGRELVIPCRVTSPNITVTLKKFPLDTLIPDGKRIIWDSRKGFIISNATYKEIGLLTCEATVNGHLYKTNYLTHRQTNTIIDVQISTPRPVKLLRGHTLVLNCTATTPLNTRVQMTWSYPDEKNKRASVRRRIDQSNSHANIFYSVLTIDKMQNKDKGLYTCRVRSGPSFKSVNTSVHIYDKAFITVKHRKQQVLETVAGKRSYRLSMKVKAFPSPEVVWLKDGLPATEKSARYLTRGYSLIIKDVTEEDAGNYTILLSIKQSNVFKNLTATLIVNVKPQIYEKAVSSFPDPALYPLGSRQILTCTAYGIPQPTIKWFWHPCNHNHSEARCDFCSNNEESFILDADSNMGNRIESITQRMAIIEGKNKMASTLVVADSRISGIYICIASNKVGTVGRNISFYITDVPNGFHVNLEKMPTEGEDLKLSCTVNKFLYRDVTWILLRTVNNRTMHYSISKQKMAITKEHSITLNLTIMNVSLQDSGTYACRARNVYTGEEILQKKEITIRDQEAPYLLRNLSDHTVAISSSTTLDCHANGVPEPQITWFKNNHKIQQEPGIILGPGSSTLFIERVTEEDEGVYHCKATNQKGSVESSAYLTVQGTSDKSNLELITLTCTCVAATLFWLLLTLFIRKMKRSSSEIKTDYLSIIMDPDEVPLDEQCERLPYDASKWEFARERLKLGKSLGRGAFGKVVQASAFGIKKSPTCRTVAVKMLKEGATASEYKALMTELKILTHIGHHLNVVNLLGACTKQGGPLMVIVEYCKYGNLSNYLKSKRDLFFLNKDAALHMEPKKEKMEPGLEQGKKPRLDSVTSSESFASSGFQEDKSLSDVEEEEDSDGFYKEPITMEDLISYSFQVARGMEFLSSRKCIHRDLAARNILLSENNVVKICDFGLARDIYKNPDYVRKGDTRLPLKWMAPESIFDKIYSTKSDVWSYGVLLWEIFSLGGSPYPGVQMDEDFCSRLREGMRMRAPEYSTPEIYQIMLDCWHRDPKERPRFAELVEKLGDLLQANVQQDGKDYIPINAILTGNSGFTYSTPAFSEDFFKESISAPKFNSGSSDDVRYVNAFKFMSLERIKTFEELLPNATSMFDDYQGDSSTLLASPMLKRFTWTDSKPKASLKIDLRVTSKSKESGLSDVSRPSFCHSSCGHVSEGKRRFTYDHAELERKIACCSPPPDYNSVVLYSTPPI
SMILES,inhibition [1] [%],inhibition [2] [%],inhibition [3] [%],inhibition [4] [%],inhibition [5] [%],inhibition [6] [%],inhibition [7] [%],inhibition [8] [%],inhibition [9] [%],inhibition [10] [%],inhibition [11] [%],inhibition [12] [%],inhibition [13] [%],inhibition [14] [%],inhibition [15] [%],inhibition [16] [%],inhibition [17] [%],inhibition [18] [%],inhibition [19] [%],inhibition [20] [%]
COc1cccc(-n2ncc3c(N/N=C/c4ccc(C(=O)NCCN(C)C)cc4)ncnc32)c1,4.18,47.4,82.1,8.45,37.3,14,54.9,30.8,5.84,16.6,60.6,58.5,86,-2.3,4.14,11.1,27.8,9.71,23.6,2.11
Cn1c(-c2nonc2N)nc2cnccc21,1.93,2.79,3.33,1.36,1.68,4.49,1.55,1.71,-2.34,1.78,0.09,1.37,1.42,3.27,1.74,4.15,3.62,4.29,3.98,2.49
CCS(=O)(=O)c1ccc(OC)c(Nc2ncc(-c3cccc(F)c3)o2)c1,17.6,40.2,76.2,14.2,55.3,23.3,74.5,17.6,-2.12,6.63,26.2,75.9,96.3,1.94,5.25,7.42,10,4.95,4.95,1.22
COc1ccc(-c2nn3ncccc3c2-c2ccnc(Nc3ccc(F)c(F)c3)n2)cc1,0.82,20.4,60.8,2.48,6.3,2.32,4.16,4.75,-1.25,3.56,6.24,39.5,85.2,2.54,1.2,5.72,5.29,4.54,3.83,0.22
FC(F)(F)CNc1nccc(-c2cnn3ncccc23)n1,-0.36,2.09,3.01,-0.04,0.56,0.41,-1.47,-2.63,-2.6,0.93,2.17,1.28,1.55,0.71,1.8,4.03,3.85,3.08,2.52,-1.22
COc1ccc(Nc2ncc(-c3ccccc3)o2)cc1OC,1.3,3.96,31.4,6.85,23.6,76.6,89.4,15.2,5.03,0.14,4.23,7,35.7,1.28,1.27,-1.46,1.35,0.52,2.34,-0.64
COc1cc(N2CCN(C(C)C)CC2)ccc1Nc1nc(Nc2cccc3ncccc23)c2cc[nH]c2n1,0.41,-0.04,3.16,1.51,0.56,0.08,1.34,1.05,2.42,-2.4,-0.92,-0.19,1.79,-0.91,-0.16,-0.4,0.61,0.32,1.11,0.02
N#Cc1ccc2c(-c3ccnc(NC4CC4)n3)c(-c3ccc(F)cc3)nn2c1,-0.59,1.68,1.53,1.23,3.07,0.32,-2.7,-5.78,-2.44,-1.24,0.69,2.22,3.79,-2.8,1.15,2.6,5.81,2.7,4.72,-0.7
c1ccc(-c2n[nH]cc2-c2ccnc(-c3ccc(OCCn4ccnc4)cc3)c2)nc1,4.5,0.78,2.78,5.66,29.5,-0.04,2.15,2.71,-0.27,1.13,1.47,1.05,8.13,2.15,2.34,2.04,1.85,0.71,1.34,-0.53
COc1cccc(Nc2nccc(-c3cnn4ncccc34)n2)c1,1.33,7.08,19.3,9.62,25.1,33,78.9,16.7,30.3,3.96,21.2,3.57,20.5,2.31,11.7,5.24,31.6,4.52,30.7,2.53
NS(=O)(=O)c1cccc(N/C=C2\C(=O)Nc3ccccc32)c1,3.92,5.5,13.8,7.92,15.2,5.75,36.4,1.52,-1.95,3.33,8.3,4.04,9.49,1.68,4.58,6.24,7.76,6.39,7.82,-0.16
OCCCNc1nccc(-c2c(-c3ccc(F)cc3)nn3cc(C(F)(F)F)ccc23)n1,0.98,2.9,8.24,1.4,3.41,1.66,3.11,-1.23,-1.77,1.9,1.03,1.78,1.85,2.54,-1.3,3.71,11.6,2.84,9.93,0.53
